Assay outcomes (PubChem BioAssay)
p47phox inh: inhibitors of human p47phox binding. P14598. p47phox/p22phox peptide binding, fluorescence polarization, 2 h. inhibition, % at 24.7 µM. 220,000 tested, 0.53% active. AID 1274;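 active means inhibition above about 30%, limit read from the data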
Target sequence (P14598 whole entry, looked up): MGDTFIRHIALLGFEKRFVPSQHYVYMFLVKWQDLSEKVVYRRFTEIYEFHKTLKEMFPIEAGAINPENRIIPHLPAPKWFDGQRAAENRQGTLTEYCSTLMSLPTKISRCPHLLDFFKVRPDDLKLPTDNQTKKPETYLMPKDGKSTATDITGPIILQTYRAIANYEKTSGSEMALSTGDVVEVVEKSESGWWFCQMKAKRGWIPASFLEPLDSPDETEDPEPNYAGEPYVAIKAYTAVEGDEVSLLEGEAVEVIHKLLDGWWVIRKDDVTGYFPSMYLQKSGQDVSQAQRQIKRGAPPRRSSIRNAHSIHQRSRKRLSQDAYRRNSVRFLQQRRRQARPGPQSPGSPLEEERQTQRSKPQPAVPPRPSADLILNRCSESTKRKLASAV
14-3-3 Bad inh: disrupts binding of bovine 14-3-3 zeta to phospho-Bad peptide; P63103; TR-FRET 14-3-3zeta/Dy647-pBad peptide displacement, 1 h; inhibition, % at 21.7 µM; 220,000 tested, 0.71% active; AID 781;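 active means inhibition above about 70%, limit read from the data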
Target sequence (P63103 whole entry, looked up): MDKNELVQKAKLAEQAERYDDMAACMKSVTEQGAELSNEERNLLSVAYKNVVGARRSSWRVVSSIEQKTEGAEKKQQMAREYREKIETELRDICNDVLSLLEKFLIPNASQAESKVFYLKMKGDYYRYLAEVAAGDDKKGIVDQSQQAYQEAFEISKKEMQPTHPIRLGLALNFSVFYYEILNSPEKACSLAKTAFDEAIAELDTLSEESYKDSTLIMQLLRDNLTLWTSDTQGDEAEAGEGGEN
Mcl-1 Bim block: inhibitors of Bim-Mcl-1 interaction, human; Bead-based flow cytometry, Bim peptide-Mcl-1 binding; AID 1009; 190,000 tested, 0.1% active; inhibition, % at 10 µM; in the data active means inhibition above about 40%
Mcl1-Noxa inh: Mcl-1/Noxa interaction inhibition; TR-FRET Mcl-1/Noxa peptide binding, 2 h; inhibition, % at 21.7 µM; 220,000 tested, 1.5% active;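 active means compounds that cut the protein-peptide binding signal by more than 50% relative to plate controls in a single-dose test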;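 further: His-tagged Mcl-1 with rhodamine Noxa BH3 peptide and terbium anti-His antibody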
Mcl1-Bid inh: disrupts binding of human Mcl-1 to Bid peptide | TR-FRET Mcl-1/Bid-Dy647 peptide binding, 1536-well | inhibition, % at 21.7 µM | 220,000 tested, 0.97% active;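 active means compounds that cut the binding signal by more than half at the single screening dose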;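 further: His-tagged Mcl-1 with europium anti-His antibody binding Bid BH3 peptide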
Each line names hits and unclear results; the compound was inactive in the other large screens; [ ] = another dose, or the depositor's remark. Shown are actives, neighbours in structure and some others; about 3.1% of the full set was active somewhere.

CCN(c1ccc(N=Cc2c(O)n(Cc3ccc(OC)cc3)c(=O)c3ccccc23)cc1)C(C)C	Mcl1-Noxa inh 59 (no result: Mcl-1 Bim block)
CCn1c(C)cc(/C=C2\NC(=O)N(CC(=O)Nc3cccc(C)c3)C2=O)c1C	none
COc1ccccc1C1CCN(C(=O)c2cccs2)CC1	none (no result: Mcl-1 Bim block)
O=C1NCCN1C(=O)N(c1ccccc1)c1ccccc1	Mcl-1 Bim block 56
C=CCn1c2ccccc2c2nnc(SC(CC)C(=O)Nc3sc4c(c3C#N)CCCC4)nc21 (stereo not drawn)	none
CSc1nc2cc(Oc3cccc(Cl)c3Cl)c(Cl)cc2[nH]1	none
CC(=O)NN1C(=O)/C(=C\c2ccc(O)cc2)SC1=S	none
CC(C)(C)OC(=O)N[C@@H](Cc1ccccc1)c1nnc(S(=O)(=O)Cc2ccccc2)o1	none
CC(C)C(c1nnnn1CCc1ccccc1)N1CCSCC1 (stereo not drawn)	none
CN(C)c1ccc(/C=N/NC(=O)c2nnn(-c3nonc3N)c2COc2ccc(F)cc2)cc1	Mcl1-Noxa inh 59 (no result: Mcl-1 Bim block)
CCc1nnc(NS(=O)(=O)c2ccc(Nc3ccc([N+](=O)[O-])c4nonc34)cc2)s1	none
O=C(NCCc1ccccc1)C1CCCN1S(=O)(=O)c1ccccc1 (stereo not drawn)	none
COc1ccc(OCCNC(=O)c2ccccc2OCC(=O)N2CCCCC2)cc1	Mcl-1 Bim block 68
COc1cccc(C(=O)Nc2cccc(C(=O)NCC(C)C)c2)c1	none
CCC1(O)CC(C(=O)OC)=NN1C(=O)c1ccccc1 (stereo not drawn)	Mcl1-Noxa inh 64
COc1c2ccoc2nc2c(OC)c(OCC(OC(C)=O)C(C)(C)O)ccc12 (stereo not drawn)	p47phox inh 161
COc1ccc(C(=O)NCC(=O)NCC(c2ccco2)N(C)C)cc1OC (stereo not drawn)	none
O=C1CC(N2CCSCC2)C(=O)N1c1cccc(Cl)c1 (stereo not drawn)	none
O=C(CN1CCCCCC1)NCCc1ccc(F)cc1	14-3-3 Bad inh 75
CCc1ccc(C(=O)NNC(=S)Nc2ccc(S(N)(=O)=O)cc2)s1	none
CCc1cc2c(=O)nc3n(c2s1)Cc1ccccc1/C3=C(/O)c1ccccc1Cl	p47phox inh 74
O=C(N/N=C/c1ccncc1)c1cc2c(ccc3ccccc32)o1	none (no result: 14-3-3 Bad inh)
O=C(N/N=C/c1cccc([N+](=O)[O-])c1)c1cc2c(ccc3ccccc32)o1	Mcl1-Bid inh 82
COc1ccc(N=Cc2c(O)c3ccccc3n2C(C)=O)cc1	p47phox inh 31 (no result: Mcl-1 Bim block)
O=C(N/N=C/c1ccc(Cl)c([N+](=O)[O-])c1)c1ccc2nc[nH]c2c1	none
COc1ccc(NC(C)C(=O)Nc2ccc(C(C)(C)C)cc2)cc1Cl (stereo not drawn)	none
CC(=O)NNC(=O)CCn1nnc(-c2ccc(Cl)cc2)n1	none
Cc1ccc2cc(/C=N/NC(=O)CN3CCOCC3)c(Cl)nc2c1	Mcl1-Bid inh 74
CC(C)(C)c1nc(NCCN2CCOCC2)c2nnn(Cc3ccccc3Cl)c2n1	Mcl-1 Bim block 41
CSc1nc(Cc2ccccc2)cc(=O)[nH]1	none
Cc1cccc2cc(/C=N/NC(=O)CN3CCOCC3)c(Cl)nc12	Mcl1-Bid inh 87
Cc1c(NC(=O)COC(=O)c2c3c(nc4ccccc24)CCCC3)c(=O)n(-c2ccccc2)n1C	none
Cn1ncc(N=Cc2ccccc2O)c1C(=O)N1CCOCC1	p47phox inh active
COc1ccc(C(=O)N(Cc2ccccc2)Cc2cc3cc4c(cc3[nH]c2=O)OCCO4)cc1	Mcl1-Bid inh 95
Cc1ccc(NC(=S)NNS(=O)(=O)c2ccc3ccccc3c2)cc1Cl	none
CCOC(=O)CSC1=NC(=O)/C(=C/c2ccc(OC)cc2)S1	none
CN(C)CC1CCCCC1OC(=O)/C=C/c1ccccc1 (stereo not drawn)	none (no result: Mcl-1 Bim block)
CC(C)C(c1nnnn1CCc1ccccc1)N1CCOCC1 (stereo not drawn)	14-3-3 Bad inh 70
CC(=O)NC1C(Oc2ccccc2C)OC(CO)C(O)C1O (stereo not drawn)	none
Cc1ccc(NC(=O)c2cc(N3C(=O)CCC3=O)ccc2N2CCOCC2)cc1	none
Cc1cccc(N2CCN(c3ccc(NC(=O)/C=C(/C(=O)O)c4ccccc4)cc3)CC2)c1	Mcl1-Noxa inh 52
CSc1ccc(CN(C)C(C)C(=O)NCc2ccccc2)cc1 (stereo not drawn)	none
O=C(O)CC(CCc1ccccc1)OC1OC(CO)C(O)C(O)C1O (stereo not drawn)	Mcl1-Noxa inh 92.3 (no result: Mcl-1 Bim block)
Cc1cccc(NS(=O)(=O)c2cc(NC(=O)CC(=O)c3ccc([N+](=O)[O-])cc3)ccc2C)c1	p47phox inh 35
Cc1cc(NC(=O)CSc2nnc(C3COc4ccccc4O3)n2N)no1 (stereo not drawn)	p47phox inh 44 (no result: Mcl-1 Bim block)
CCOc1ccc(NC(=O)C(C)Oc2ccccc2C(=O)Nc2ccc(C)c(Cl)c2)cc1 (stereo not drawn)	none
Cc1ccccc1NC1=NCC(c2ccc([N+](=O)[O-])cc2)S1 (stereo not drawn)	none
COc1ccc2c(c1)c(=O)oc1cc(O)ccc12	none
CC(C)CNC(=O)c1cccc(NC(=O)c2ccc(Cl)c([N+](=O)[O-])c2)c1	Mcl-1 Bim block 45
CCN(CC)c1nc(N)nc(N(c2ccccc2)c2ccccc2)n1	Mcl-1 Bim block 79
CC1=NN(C(C#N)c2c(C)nn(Cc3ccccc3)c2C)C(C)(C)C1 (stereo not drawn)	none
O=C(CN1CCOCC1)N/N=C/c1ccc(-c2cccc(Cl)c2Cl)o1	14-3-3 Bad inh 77 (no result: Mcl-1 Bim block)
COc1ccc(N/C(=C(/C(Cl)=C(Cl)Cl)[N+](=O)[O-])n2nnc3ccccc32)cc1OC	Mcl1-Bid inh 75
CC(C)N1CCc2c(sc(NC(=O)c3ccc(S(=O)(=O)N4CCc5ccccc54)cc3)c2C(N)=O)C1	Mcl1-Noxa inh 72
Cc1ccc(Cl)c(OC(=O)c2nn(C(C)C)c(=O)c3ccccc23)c1	none
CCOC(=O)c1ccc2c(c1)C1C=CCC1C(C(=O)O)N2 (stereo not drawn)	Mcl1-Noxa inh 104, Mcl1-Bid inh 62
CCN1C(=O)/C(=C2/Sc3ccc(OC)cc3N2C)SC1=Nc1cccc(O)c1	Mcl1-Noxa inh 70, Mcl1-Bid inh 65
COC(=O)c1ccccc1NC(=O)c1cc(C2CC2)on1	none
CCn1c(N)c(C(=O)NCC2CCCO2)sc1=S (stereo not drawn)	none
CCCOc1ccc(-c2c(C(=O)N/N=C/c3ccc(OC)cc3)nnn2-c2nonc2N)cc1	Mcl-1 Bim block 55
CCOC(=O)/C=C/C(=O)Nc1cccc([N+](=O)[O-])c1	Mcl1-Noxa inh 66
CCOC(=O)N1CCC(NC(=O)c2cccc3c2C(=O)N(Cc2cccnc2)C3)CC1	none
Cc1cc(NC(=O)CN2C(=O)[C@@H]3[C@H](C2=O)[C@@H]2C[C@H]3C(Br)C2Br)no1 (stereo partly drawn)	none (no result: Mcl-1 Bim block)
COc1cccc(OC)c1OCCCCn1cnc2ccccc2c1=O	Mcl1-Bid inh 51
[O-][n+]1onc2c1CCC(=N/O)/C2=N\Nc1ccccc1	Mcl1-Noxa inh 78.2 (no result: Mcl-1 Bim block)
CCOC(=O)C1=C(O)c2ccccc2C(=O)/C1=C\c1ccc(C)cc1	p47phox inh 57, Mcl1-Noxa inh 79
